Source: the supplement of paper PMC10849652
About 8,800 targets were measured; listed, in parts, are those with a hit and a random draw of the rest. About 0.5% of all pairs of compound and target were hits. A number with no mark means an inactive call.

Tests used:
Assay in all cases: log2 fold change, soluble protein after heating vs DMSO (PISA); higher = thermal stabilisation; K562 lysate, 10 uM; active = over 0.2 and 3.5 SD of the protein, either way, in both replicates (recomputed)
nilotinib = compound: Cc1cn(-c2cc(NC(=O)c3ccc(C)c(Nc4nccc(-c5cccnc5)n4)c3)cc(C(F)(F)F)c2)cn1 [nilotinib]
Outline: (§1)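 Quantification was by TMTpro 16plex LC-MS/MS with equalised channel sums, applied to the supernatant after 21,000xg for 90 min. Samples were crude K562 extract at 1 mg/mL protein in PBS pH 7.4 with 1 mM MgCl2, treated with 10 μM compound for 30 min, heated for 3 min across 48°C-58°C, pooled and brought to 0.5% NP-40 at 4°C. Values are log-two fold changes in thermal stability relative to solvent controls, from duplicates.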

[1] = compound: Cc1nc(Nc2n[nH]c3c2CN(C(=O)N[C@H](CN(C)C)c2ccccc2)C3(C)C)c2sccc2n1
Outline: as §1

dasatinib = compound: Cc1nc(Nc2ncc(C(=O)Nc3c(C)cccc3Cl)s2)cc(N2CCN(CCO)CC2)n1 [dasatinib]
Outline: as §1

[2] = compound: Cc1ncc(-c2ccnc(Nc3ccc(S(C)(=O)=O)cc3)n2)n1C(C)C
Outline: as §1

[3] = compound: Cn1cc(-c2ccc3c(c2)CCN3C(=O)Cc2cccc(C(F)(F)F)c2)c2c(N)ncnc21
Outline: as §1

quisinostat = compound: Cn1cc(CNCC2CCN(c3ncc(C(=O)NO)cn3)CC2)c2ccccc21 [quisinostat]
Outline: as §1

tipifarnib = compound: Cn1cncc1[C@@](N)(c1ccc(Cl)cc1)c1ccc2c(c1)c(-c1cccc(Cl)c1)cc(=O)n2C [tipifarnib]
Outline: as §1

[4] = compound: NC(=O)Nc1cc(-c2cccc(F)c2)sc1C(=O)N[C@H]1CCCNC1
Outline: as §1

[5] = compound: NC1(c2ccc(-c3nc4ccn5c(=O)[nH]nc5c4cc3-c3ccccc3)cc2)CCC1
Outline: as §1

[6] = compound: NC(=O)c1cnc(N[C@@H]2CCCC[C@@H]2N)nc1Nc1cccc(-n2nccn2)c1
Outline: as §1

Target: HECW2 (UniProt Q9P2P5)
- log2 fold change (nilotinib): -0.147
- log2 fold change [1]: 0.021
- log2 fold change (dasatinib): -0.031
- log2 fold change [2]: -0.092
- log2 fold change [3]: -0.103
- log2 fold change (quisinostat): -0.513 (active)
- log2 fold change (tipifarnib): -0.041
- log2 fold change [4]: -0.035
- log2 fold change [5]: 0.126

Target: HNRNPL (UniProt P14866)
- log2 fold change (nilotinib): -0.011
- log2 fold change [1]: -0.015
- log2 fold change (dasatinib): -0.036
- log2 fold change [2]: 0.013
- log2 fold change [3]: 0.068
- log2 fold change (quisinostat): -0.07
- log2 fold change (tipifarnib): 0.012
- log2 fold change [4]: 0.042
- log2 fold change [6]: -0.001
- log2 fold change [5]: 0.022

Target: HNRNPD isoform 2 (UniProt Q14103)
UniProt Q14103, sequence (Q14103 whole entry, looked up): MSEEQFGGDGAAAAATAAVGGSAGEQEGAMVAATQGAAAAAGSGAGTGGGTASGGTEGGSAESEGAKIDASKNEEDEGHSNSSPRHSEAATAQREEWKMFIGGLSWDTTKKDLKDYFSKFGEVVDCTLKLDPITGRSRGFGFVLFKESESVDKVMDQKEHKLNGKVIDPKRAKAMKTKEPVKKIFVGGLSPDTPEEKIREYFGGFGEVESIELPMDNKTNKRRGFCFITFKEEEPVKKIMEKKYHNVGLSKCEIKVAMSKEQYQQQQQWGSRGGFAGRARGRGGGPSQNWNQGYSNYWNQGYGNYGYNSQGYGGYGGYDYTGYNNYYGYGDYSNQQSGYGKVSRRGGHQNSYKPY
- log2 fold change (nilotinib): -0.047
- log2 fold change [1]: 0
- log2 fold change (dasatinib): -0.02
- log2 fold change [2]: 0.009
- log2 fold change [3]: -0.05
- log2 fold change (quisinostat): 0.139
- log2 fold change (tipifarnib): 0.029
- log2 fold change [4]: -0.025
- log2 fold change [6]: 0.015
- log2 fold change [5]: -0.008

Target: H3-3A (UniProt P84243)
- log2 fold change (quisinostat): 0.014
- log2 fold change [4]: 0.032
- log2 fold change [6]: 0
- log2 fold change [5]: -0.093

Target: HNRNPM (UniProt M0QZM1)
- log2 fold change (dasatinib): -0.022
- log2 fold change [3]: -0.163
- log2 fold change (quisinostat): 0
- log2 fold change [4]: -0.012

Target: ISL2 (UniProt Q96A47)
- log2 fold change (dasatinib): 0.015
- log2 fold change [3]: 0.053
- log2 fold change (quisinostat): 0.055
- log2 fold change [4]: -0.092
- log2 fold change [5]: 0.014

Target: HDLBP, A0A024R4E5
- log2 fold change (nilotinib): -0.011
- log2 fold change [1]: 0.006
- log2 fold change (dasatinib): -0.038
- log2 fold change [2]: 0.014
- log2 fold change [3]: 0.015
- log2 fold change (quisinostat): -0.076
- log2 fold change (tipifarnib): 0.001
- log2 fold change [4]: 0.018
- log2 fold change [6]: -0.002
- log2 fold change [5]: -0.022

Target: HYDIN (UniProt Q4G0P3)
- log2 fold change (dasatinib): -0.034
- log2 fold change [3]: 0.219
- log2 fold change [6]: -0.282

Target: GTPBP6 (UniProt O43824)
- log2 fold change (dasatinib): -0.025
- log2 fold change [3]: 0.136

Target: KDM5C (UniProt P41229)
- log2 fold change (nilotinib): -0.021
- log2 fold change [1]: -0.005
- log2 fold change (dasatinib): -0.032
- log2 fold change [2]: 0.022
- log2 fold change [3]: 0.033
- log2 fold change (quisinostat): -0.084
- log2 fold change (tipifarnib): 0.037
- log2 fold change [4]: 0.032
- log2 fold change [6]: -0.037
- log2 fold change [5]: -0.032

Target: KDM5B isoform 2 (UniProt Q9UGL1)
- log2 fold change (dasatinib): 0.021
- log2 fold change [3]: -0.049
- log2 fold change (quisinostat): -0.117
- log2 fold change [4]: -0.085
- log2 fold change [6]: 0.034
- log2 fold change [5]: -0.049

Target: ITGB1BP2 (UniProt Q9UKP3)
- log2 fold change (dasatinib): -0.104
- log2 fold change [3]: 0.249

Target: HNRNPUL1 (UniProt M0R247)
- log2 fold change [5]: -0.063

Target: GTF2H1 (UniProt P32780)
UniProt P32780, sequence (P32780 whole entry, looked up): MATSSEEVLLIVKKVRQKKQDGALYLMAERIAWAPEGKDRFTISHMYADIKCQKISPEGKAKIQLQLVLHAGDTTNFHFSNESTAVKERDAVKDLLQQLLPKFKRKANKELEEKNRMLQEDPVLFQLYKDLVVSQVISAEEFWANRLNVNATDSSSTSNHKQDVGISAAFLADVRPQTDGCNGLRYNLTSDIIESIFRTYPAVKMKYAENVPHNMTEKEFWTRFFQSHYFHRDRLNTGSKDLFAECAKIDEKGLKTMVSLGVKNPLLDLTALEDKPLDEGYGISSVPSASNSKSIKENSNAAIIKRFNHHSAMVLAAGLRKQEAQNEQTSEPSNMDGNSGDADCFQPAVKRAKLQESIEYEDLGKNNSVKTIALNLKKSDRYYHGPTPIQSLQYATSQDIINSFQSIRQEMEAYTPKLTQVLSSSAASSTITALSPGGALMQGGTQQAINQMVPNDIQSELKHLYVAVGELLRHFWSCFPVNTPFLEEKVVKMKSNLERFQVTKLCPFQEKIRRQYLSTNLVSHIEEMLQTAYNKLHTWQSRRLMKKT
- log2 fold change (nilotinib): 0.009
- log2 fold change [1]: 0.013
- log2 fold change (dasatinib): -0.012
- log2 fold change [2]: -0.04
- log2 fold change [3]: 0.043
- log2 fold change (quisinostat): -0.064
- log2 fold change (tipifarnib): 0.084
- log2 fold change [4]: 0.06
- log2 fold change [6]: 0.037
- log2 fold change [5]: -0.036

Target: ILK (UniProt Q13418)
- log2 fold change (nilotinib): 0.01
- log2 fold change [1]: -0.066
- log2 fold change (dasatinib): 0.071
- log2 fold change [2]: 0
- log2 fold change [3]: 0.014
- log2 fold change (quisinostat): -0.076
- log2 fold change (tipifarnib): -0.001
- log2 fold change [4]: 0.097
- log2 fold change [6]: -0.022
- log2 fold change [5]: -0.036

Target: HDAC3 (UniProt E7ESJ6)
- log2 fold change [6]: 0.058

Target: HDAC3 (UniProt O15379)
UniProt O15379, sequence (O15379 whole entry, looked up): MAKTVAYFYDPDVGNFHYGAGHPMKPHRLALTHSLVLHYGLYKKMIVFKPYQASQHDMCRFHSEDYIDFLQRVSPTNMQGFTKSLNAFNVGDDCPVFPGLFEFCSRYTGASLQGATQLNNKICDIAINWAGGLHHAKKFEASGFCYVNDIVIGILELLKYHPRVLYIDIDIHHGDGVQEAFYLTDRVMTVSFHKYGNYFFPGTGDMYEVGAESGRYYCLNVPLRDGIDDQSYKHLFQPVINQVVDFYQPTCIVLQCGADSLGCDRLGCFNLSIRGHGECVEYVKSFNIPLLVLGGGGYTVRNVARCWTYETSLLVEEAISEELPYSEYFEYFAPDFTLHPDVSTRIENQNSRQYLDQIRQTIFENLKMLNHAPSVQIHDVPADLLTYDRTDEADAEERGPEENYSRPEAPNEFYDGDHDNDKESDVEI
- log2 fold change (nilotinib): -0.079
- log2 fold change [1]: -0.019
- log2 fold change (dasatinib): 0.04
- log2 fold change [2]: -0.026
- log2 fold change [3]: 0.007
- log2 fold change (quisinostat): -0.004
- log2 fold change (tipifarnib): -0.102
- log2 fold change [4]: 0.038
- log2 fold change [6]: -0.004
- log2 fold change [5]: -0.049

Target: IPP (UniProt Q9Y573)
- log2 fold change (dasatinib): -0.244
- log2 fold change [3]: 0.03
- log2 fold change [6]: -0.097
- log2 fold change [5]: 0.093

Target: HOMER3 (UniProt Q9NSC5)
- log2 fold change (quisinostat): -0.147
- log2 fold change [4]: 0.019
- log2 fold change [6]: -0.023

Target: IFITM3 (UniProt Q01628)
- log2 fold change (nilotinib): 0.068
- log2 fold change [1]: 0.055
- log2 fold change (dasatinib): 0.049
- log2 fold change [2]: -0.013
- log2 fold change [3]: 0.064
- log2 fold change (quisinostat): -0.069
- log2 fold change (tipifarnib): -0.136
- log2 fold change [4]: -0.044
- log2 fold change [6]: -0.133
- log2 fold change [5]: -0.051

Target: HMGN5 (UniProt Q5JSK9)
- log2 fold change (nilotinib): -0.074
- log2 fold change [1]: 0.062
- log2 fold change [2]: -0.036
- log2 fold change (tipifarnib): 0.076
- log2 fold change [6]: -0.035

Target: HTT (UniProt P42858)
UniProt P42858, sequence (P42858 whole entry, looked up): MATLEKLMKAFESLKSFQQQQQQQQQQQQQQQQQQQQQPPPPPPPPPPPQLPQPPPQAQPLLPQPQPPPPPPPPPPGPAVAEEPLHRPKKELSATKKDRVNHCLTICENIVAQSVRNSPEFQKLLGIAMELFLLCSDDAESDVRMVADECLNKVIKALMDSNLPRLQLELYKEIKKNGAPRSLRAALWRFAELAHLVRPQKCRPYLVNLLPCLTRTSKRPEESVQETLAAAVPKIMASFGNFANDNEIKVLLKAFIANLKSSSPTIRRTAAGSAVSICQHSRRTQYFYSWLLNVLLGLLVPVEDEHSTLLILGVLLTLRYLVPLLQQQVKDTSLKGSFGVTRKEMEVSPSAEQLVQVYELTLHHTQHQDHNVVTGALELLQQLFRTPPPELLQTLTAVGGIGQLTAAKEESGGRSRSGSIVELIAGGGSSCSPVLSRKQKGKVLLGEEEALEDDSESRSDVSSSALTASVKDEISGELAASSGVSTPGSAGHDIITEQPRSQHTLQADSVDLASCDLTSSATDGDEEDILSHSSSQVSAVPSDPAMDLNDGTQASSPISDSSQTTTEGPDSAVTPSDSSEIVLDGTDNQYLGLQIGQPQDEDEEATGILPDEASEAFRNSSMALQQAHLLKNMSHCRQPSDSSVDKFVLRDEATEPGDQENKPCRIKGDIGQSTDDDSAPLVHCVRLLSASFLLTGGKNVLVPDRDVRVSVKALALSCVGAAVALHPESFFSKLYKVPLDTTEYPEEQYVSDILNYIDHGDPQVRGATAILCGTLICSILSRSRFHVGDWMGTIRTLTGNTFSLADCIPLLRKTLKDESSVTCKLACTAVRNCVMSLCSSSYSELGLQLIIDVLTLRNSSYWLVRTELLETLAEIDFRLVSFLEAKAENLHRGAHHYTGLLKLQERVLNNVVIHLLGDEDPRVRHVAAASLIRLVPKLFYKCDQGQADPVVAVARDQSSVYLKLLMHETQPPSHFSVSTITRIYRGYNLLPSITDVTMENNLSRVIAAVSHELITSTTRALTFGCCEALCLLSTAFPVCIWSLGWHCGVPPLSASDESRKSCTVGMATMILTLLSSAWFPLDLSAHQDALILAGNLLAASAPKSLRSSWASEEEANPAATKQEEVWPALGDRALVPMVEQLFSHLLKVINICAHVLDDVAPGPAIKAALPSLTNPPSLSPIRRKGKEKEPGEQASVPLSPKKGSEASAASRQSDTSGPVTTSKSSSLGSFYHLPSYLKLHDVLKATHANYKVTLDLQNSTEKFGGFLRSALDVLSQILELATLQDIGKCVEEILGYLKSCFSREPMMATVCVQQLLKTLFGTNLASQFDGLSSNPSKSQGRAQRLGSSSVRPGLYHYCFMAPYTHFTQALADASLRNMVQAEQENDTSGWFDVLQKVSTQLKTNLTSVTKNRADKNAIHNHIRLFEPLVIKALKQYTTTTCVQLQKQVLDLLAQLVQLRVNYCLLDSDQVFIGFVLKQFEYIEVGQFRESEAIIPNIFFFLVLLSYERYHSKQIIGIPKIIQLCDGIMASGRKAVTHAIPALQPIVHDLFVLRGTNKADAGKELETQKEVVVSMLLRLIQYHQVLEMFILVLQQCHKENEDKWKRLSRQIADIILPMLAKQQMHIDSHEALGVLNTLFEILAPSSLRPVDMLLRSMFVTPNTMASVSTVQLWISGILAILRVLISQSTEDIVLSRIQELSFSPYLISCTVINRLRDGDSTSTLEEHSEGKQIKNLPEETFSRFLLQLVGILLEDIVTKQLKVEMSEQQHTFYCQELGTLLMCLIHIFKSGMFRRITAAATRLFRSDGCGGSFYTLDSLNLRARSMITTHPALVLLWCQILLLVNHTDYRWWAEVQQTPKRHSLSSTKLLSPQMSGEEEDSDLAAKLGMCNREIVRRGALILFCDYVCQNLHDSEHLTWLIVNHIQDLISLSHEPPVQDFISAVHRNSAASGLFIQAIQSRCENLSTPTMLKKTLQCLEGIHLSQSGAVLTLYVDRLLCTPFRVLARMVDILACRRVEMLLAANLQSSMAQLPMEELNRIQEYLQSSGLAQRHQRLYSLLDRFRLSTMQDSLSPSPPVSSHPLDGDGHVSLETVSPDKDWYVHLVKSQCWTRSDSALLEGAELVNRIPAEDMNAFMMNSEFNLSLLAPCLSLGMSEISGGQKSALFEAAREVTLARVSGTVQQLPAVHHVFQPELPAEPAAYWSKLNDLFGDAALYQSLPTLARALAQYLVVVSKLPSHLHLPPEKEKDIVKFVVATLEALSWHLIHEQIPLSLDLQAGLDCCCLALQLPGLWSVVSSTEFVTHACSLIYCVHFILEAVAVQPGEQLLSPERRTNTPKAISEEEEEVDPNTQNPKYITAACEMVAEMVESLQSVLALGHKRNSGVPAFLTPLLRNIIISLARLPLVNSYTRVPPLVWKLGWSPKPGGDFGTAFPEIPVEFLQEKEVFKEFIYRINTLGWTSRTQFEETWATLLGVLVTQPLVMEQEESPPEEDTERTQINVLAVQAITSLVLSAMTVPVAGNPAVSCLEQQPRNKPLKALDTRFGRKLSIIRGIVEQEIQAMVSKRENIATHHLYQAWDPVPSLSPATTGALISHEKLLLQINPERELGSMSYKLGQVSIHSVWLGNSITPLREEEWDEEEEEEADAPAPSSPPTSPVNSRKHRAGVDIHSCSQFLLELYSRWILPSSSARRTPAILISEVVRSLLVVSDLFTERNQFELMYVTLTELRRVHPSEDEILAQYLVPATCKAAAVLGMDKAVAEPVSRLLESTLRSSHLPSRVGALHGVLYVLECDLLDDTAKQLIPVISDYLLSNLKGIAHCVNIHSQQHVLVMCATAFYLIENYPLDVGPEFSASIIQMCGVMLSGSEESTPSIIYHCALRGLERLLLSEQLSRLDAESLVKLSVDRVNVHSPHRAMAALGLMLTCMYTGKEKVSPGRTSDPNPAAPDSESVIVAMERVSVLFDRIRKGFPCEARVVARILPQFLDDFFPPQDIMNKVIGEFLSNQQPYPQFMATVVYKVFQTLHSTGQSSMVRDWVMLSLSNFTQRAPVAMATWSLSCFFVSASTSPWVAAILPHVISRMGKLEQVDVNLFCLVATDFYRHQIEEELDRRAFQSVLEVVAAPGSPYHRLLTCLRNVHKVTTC
- log2 fold change (nilotinib): -0.106
- log2 fold change [1]: 0.003
- log2 fold change (dasatinib): 0.001
- log2 fold change [2]: 0.072
- log2 fold change [3]: 0.072
- log2 fold change (quisinostat): -0.081
- log2 fold change (tipifarnib): -0.072
- log2 fold change [4]: 0.041
- log2 fold change [5]: 0.005

Target: GYPA (UniProt P02724)
- log2 fold change (dasatinib): 0.097
- log2 fold change [3]: 0.045
- log2 fold change (quisinostat): -0.062
- log2 fold change [4]: 0.026
- log2 fold change [6]: -0.047
- log2 fold change [5]: -0.024

Target: GPLD1 (UniProt P80108)
- log2 fold change (dasatinib): -0.255
- log2 fold change [3]: 0
- log2 fold change (quisinostat): 0.108
- log2 fold change [4]: 0.153

Target: ITM2B (UniProt Q9Y287)
UniProt Q9Y287, sequence (Q9Y287 whole entry, looked up): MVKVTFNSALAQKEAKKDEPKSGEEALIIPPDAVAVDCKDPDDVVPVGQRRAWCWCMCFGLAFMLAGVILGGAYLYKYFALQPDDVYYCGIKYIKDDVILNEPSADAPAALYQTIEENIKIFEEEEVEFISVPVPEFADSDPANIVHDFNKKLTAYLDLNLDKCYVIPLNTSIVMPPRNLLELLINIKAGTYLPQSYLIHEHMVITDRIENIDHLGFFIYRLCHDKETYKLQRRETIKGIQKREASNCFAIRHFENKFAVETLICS
- log2 fold change (nilotinib): 0.012
- log2 fold change [1]: -0.028
- log2 fold change (dasatinib): 0.023
- log2 fold change [2]: -0.002
- log2 fold change [3]: -0.031
- log2 fold change (quisinostat): 0.015
- log2 fold change (tipifarnib): -0.012
- log2 fold change [4]: 0.018
- log2 fold change [5]: -0.024

Target: GPA33 (UniProt Q99795)
- log2 fold change (nilotinib): -0.085
- log2 fold change [1]: -0.093
- log2 fold change (dasatinib): -0.077
- log2 fold change [2]: -0.023
- log2 fold change [3]: -0.09
- log2 fold change (tipifarnib): 0.022
- log2 fold change [6]: -0.045
- log2 fold change [5]: 0.047

Target: ITPRIP (UniProt Q8IWB1)
- log2 fold change (dasatinib): -0.017
- log2 fold change [3]: 0.005
- log2 fold change [5]: 0.06

Target: HNRNPD (UniProt D6RF44)
- log2 fold change (nilotinib): -0.03
- log2 fold change [1]: 0.11
- log2 fold change [2]: 0.103
- log2 fold change (quisinostat): -0.061
- log2 fold change (tipifarnib): 0.12
- log2 fold change [4]: -0.353

Target: GSTM4 (UniProt Q03013)
- log2 fold change (nilotinib): -0.163
- log2 fold change [1]: 0.019
- log2 fold change (dasatinib): -0.047
- log2 fold change [2]: 0.054
- log2 fold change [3]: 0.118
- log2 fold change (quisinostat): 0.163
- log2 fold change (tipifarnib): 0.008
- log2 fold change [4]: -0.003
- log2 fold change [6]: 0.024
- log2 fold change [5]: -0.032

Target: GSTM2 (UniProt P28161)
UniProt P28161, sequence (P28161 whole entry, looked up): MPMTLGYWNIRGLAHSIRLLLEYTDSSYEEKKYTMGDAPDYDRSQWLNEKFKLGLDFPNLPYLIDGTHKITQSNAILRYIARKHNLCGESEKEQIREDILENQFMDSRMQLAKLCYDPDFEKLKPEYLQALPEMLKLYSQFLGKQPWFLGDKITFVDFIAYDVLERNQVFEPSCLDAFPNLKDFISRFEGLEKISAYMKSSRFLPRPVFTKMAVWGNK
- log2 fold change (nilotinib): 0.124
- log2 fold change [1]: -0.007
- log2 fold change (dasatinib): 0.027
- log2 fold change [2]: 0.007
- log2 fold change [3]: -0.005
- log2 fold change (tipifarnib): 0.064
- log2 fold change [6]: -0.052
- log2 fold change [5]: -0.019

Target: IGF2BP2 isoform 6 (UniProt Q9Y6M1)
- log2 fold change [6]: 0.079

Target: ITPR2 (UniProt Q14571)
- log2 fold change (nilotinib): -0.008
- log2 fold change [1]: -0.081
- log2 fold change (dasatinib): 0.019
- log2 fold change [2]: 0.048
- log2 fold change [3]: -0.078
- log2 fold change (tipifarnib): 0.003
- log2 fold change [6]: 0.277
- log2 fold change [5]: -0.12

Target: KCTD20 (UniProt Q7Z5Y7)
- log2 fold change (nilotinib): 0.054
- log2 fold change [1]: -0.021
- log2 fold change (dasatinib): -0.096
- log2 fold change [2]: 0.074
- log2 fold change [3]: 0.039
- log2 fold change (quisinostat): -0.138
- log2 fold change (tipifarnib): -0.028
- log2 fold change [4]: 0.109
- log2 fold change [6]: 0.089
- log2 fold change [5]: -0.007

Target: HNRNPL, A0A3B3ITJ4
- log2 fold change [6]: 0.019

Target: GRK6 isoform 2 (UniProt P43250)
- log2 fold change (nilotinib): -0.024
- log2 fold change [1]: 0.094
- log2 fold change (dasatinib): 0.023
- log2 fold change [2]: 0.005
- log2 fold change [3]: -0.014
- log2 fold change (quisinostat): -0.043
- log2 fold change (tipifarnib): 0
- log2 fold change [4]: 0.012
- log2 fold change [6]: 0.028
- log2 fold change [5]: -0.097
